Hits are enriched below; roughly 11% of the tested compounds scored in any of these assays.
SW480 rereplic – A quantitative high throughput screen for small molecules that induce DNA re-replication in SW480 colon adenocarcinoma cells; SW480 DNA re-replication, Hoechst DNA content imaging, 48 h; 340,000 compounds, 1.8% hits; Potency, µM (doses to about 46.1 µM), for the others: at the highest dose re-replication activation, hits mostly activators; further: potency means the concentration at half of the fitted maximal effect; % of control where 0% means no effect; nearly all actives have a fitted effect of over 55% in size
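Compounds, transferred as 23 nL by pin tool, were incubated with cells for 48 hr; DNA content per nucleus was then quantified by Hoechst staining and fluorescence plate imaging.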
MCF10A rerep – A quantitative high throughput screen for small molecules that induce DNA re-replication in MCF 10a normal breast cells | MCF 10A DNA re-replication, Hoechst nuclear intensity, 48 h | Potency, µM (highest dose often 46.1 µM), without a hit: at the top dose activity, positive = re-replication, hits mostly activators | 350,000 compounds, 2.9% hits | AID 624296, 2012; further: potency means the concentration at half of the fitted maximal effect; % of control where 0% means no effect; nearly all actives have a fitted effect of over 50% in size
RORgamma inh – qHTS for inhibitors of ROR gamma transcriptional activity; Drosophila S2 Gal4-RORgamma UAS-luciferase reporter, 20 h; Potency, µM (doses to about 53.6 µM), inactives show at the highest dose activity change, negative = inhibition, most hits filed as inhibitors; 310,000 compounds, 5.4% hits; AID 2551, 2010; further: potency means the concentration at half of the fitted maximal effect; on the % scale 0 is the no-effect control and ±100 the full control effect; nearly all actives have a fitted effect of over 60% in size
Target sequence (P51450 whole entry, looked up, the tested form may be a part): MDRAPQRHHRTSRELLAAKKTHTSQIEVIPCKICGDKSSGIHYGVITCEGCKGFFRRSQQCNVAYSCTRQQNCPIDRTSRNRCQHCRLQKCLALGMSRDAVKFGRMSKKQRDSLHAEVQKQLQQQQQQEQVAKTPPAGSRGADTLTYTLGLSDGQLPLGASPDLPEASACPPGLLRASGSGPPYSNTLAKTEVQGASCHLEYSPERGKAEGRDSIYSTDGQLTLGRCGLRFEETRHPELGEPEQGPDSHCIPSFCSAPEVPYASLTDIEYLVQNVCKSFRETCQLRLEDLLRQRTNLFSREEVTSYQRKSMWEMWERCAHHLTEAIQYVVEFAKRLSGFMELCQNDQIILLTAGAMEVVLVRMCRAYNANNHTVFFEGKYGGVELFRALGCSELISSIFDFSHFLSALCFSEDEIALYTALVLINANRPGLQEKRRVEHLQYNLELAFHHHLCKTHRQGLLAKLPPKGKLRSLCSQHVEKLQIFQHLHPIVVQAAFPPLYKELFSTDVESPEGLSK
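Luciferase reporter read in Schneider cells carrying Gal4-RORγ (mouse) and UAS-Photinus luciferase; cells given compound 1 h before 700 uM copper sulfate induction, then incubated 20 h at ambient temperature.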
IL1B secr inh – qHTS for Inhibitors of Inflammasome Signaling: IL-1-beta AlphaLISA Primary Screen; THP-1 LPS/ATP IL-1B secretion, AlphaLISA, 16 h; active compounds read low; activity change, % at 57.5 µM; 360,000 compounds, 4.7% hits; in the data active means activity change below about -50%; inconclusive means mostly about -30% to -49%; further: on the % scale 0 is the no-effect control and ±100 the full control effect
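Secreted IL-1B measured by AlphaLISA bead assay after 16 h compound exposure of THP-1 cells; compounds (final up to 57.5 uM) added 1 h before LPS (250 ng/mL) and ATP (1.25 mM) stimulation; lower signal means less secretion.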
Gal4-VP16 FLuc – VP16 counterscreen qHTS for inhibitors of ROR gamma transcriptional activity | Drosophila S2 Gal4-VP16 UAS-luciferase, luminescence, 20 h | Potency, µM (doses to about 53.6 µM), without a hit: top-dose activity, negative = inhibition, hits mostly inhibitors | 310,000 compounds, 3.5% hits;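 further: Gal4-VP16 expression switched on by copper sulfate through the metallothionein promoter; potency means the concentration at half of the fitted maximal effect; on the % scale 0 is the no-effect control and ±100 the full control effect; nearly all actives have a fitted effect of over 50% in size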
* = called active by the depositor; [ ] = remark or other dose. Unless noted, the call rests on the fitted dose curve; in most records, active means well fitted curve in the direction sought with a large enough effect; inconclusive means small, poorly fitted or top-dose-only effect, or another doubt; inactive means no such curve, though single readings can be large; an effect the other way counts as inactive or inconclusive.

What do the screens show for `S=C(Nc1ccccc1)Nc1ccccn1`?
IL1B secr inh: -2.3

Results for O=C(N/N=C/C(Br)=C/c1ccccc1)c1ccncc1 ?
SW480 rereplic: inconclusive; MCF10A rerep: inconclusive; RORgamma inh: -1.3%; IL1B secr inh: -83.6*; Gal4-VP16 FLuc: -7.6%

How did CCCCCCCC[n+]1cccc(C(=O)N(CC)CC)c1 do in these assays?
SW480 rereplic: inconclusive; MCF10A rerep: 14.6%; RORgamma inh: 3.3%; IL1B secr inh: -6.1; Gal4-VP16 FLuc: -6.4%

How did Cc1cnc(CN2CCc3c([nH]c4ccccc34)C2CC(C)C)[nH]1 (stereo not given) do in these assays?
SW480 rereplic: 6.51µM*; MCF10A rerep: inconclusive; RORgamma inh: -32.8%; IL1B secr inh: inconclusive; Gal4-VP16 FLuc: 11.2%

What do the screens show for `COc1ccc(OC)c2sc(NC(=O)CCS(=O)(=O)c3ccccc3)nc12`?
SW480 rereplic: 3.7%; MCF10A rerep: 20.6µM*; IL1B secr inh: -21.3

What do the screens show for `CC(C)(C)c1ccc(OCc2ccc(C(=O)NCc3cccnc3)o2)cc1`?
SW480 rereplic: 2.1%; MCF10A rerep: 12.6%; RORgamma inh: inconclusive; IL1B secr inh: -17.2; Gal4-VP16 FLuc: 1.41µM*

How did COc1ccc(NC(=S)NC(C)C(c2ccccc2)N2CCOCC2)cc1 (stereo not given) do in these assays?
SW480 rereplic: 15.5%; MCF10A rerep: 8.2%; RORgamma inh: 4.47µM*; IL1B secr inh: -0.2; Gal4-VP16 FLuc: inconclusive

What do the screens show for `COc1cc2c(cc1OC)C(C)N(C(=O)CCNC(=O)c1ccccc1)CC2` (stereo not given)?
SW480 rereplic: -2.3%; MCF10A rerep: 4.6%; RORgamma inh: -15.9%; IL1B secr inh: -11.4; Gal4-VP16 FLuc: 1.4%

Results for COc1ccc([C@H]2CC(=O)C=C(c3cc(C)ccc3F)C2)cc1 ?
SW480 rereplic: -8.5%; MCF10A rerep: inconclusive; IL1B secr inh: -5.2

How did Cc1c(Br)cccc1NC(=O)C1(C)CCN1Cc1ccccc1OC(F)F (stereo not given) do in these assays?
IL1B secr inh: -1.5

What do the screens show for `O=C(NNC(=O)C1[C@H]2CCCC[C@@H]12)c1ccc(=O)oc1` (stereo not given in full)?
SW480 rereplic: 2.31µM*; MCF10A rerep: 14.3%; RORgamma inh: 2.6%; IL1B secr inh: -13.2; Gal4-VP16 FLuc: -2.5%

What do the screens show for `COc1ccc(/C(C)=N/N2C(=O)c3ccccc3NC2c2ccc(O)c(OC)c2)cc1` (stereo not given)?
SW480 rereplic: -4.9%; MCF10A rerep: 4.0%; RORgamma inh: inconclusive; IL1B secr inh: -11.4; Gal4-VP16 FLuc: -15.9%

What do the screens show for `Cc1nn(Cc2ccccc2)c(C)c1NC(=O)c1cc(-c2ccc3c(c2)OCO3)on1`?
SW480 rereplic: -0.2%; MCF10A rerep: 9.2µM*; RORgamma inh: 38.9%; IL1B secr inh: 31.9; Gal4-VP16 FLuc: -4.0%

How did CCOc1ccc(C(=O)Nc2ccc(N3CCN(C)CC3)cc2)cc1[N+](=O)[O-] do in these assays?
SW480 rereplic: -1.9%; MCF10A rerep: 7.8%; RORgamma inh: -1.5%; IL1B secr inh: -24.4; Gal4-VP16 FLuc: -17.0%[10 µM]

How did N#CC1=C(N)NC(SCC(=O)c2ccc(Cl)cc2)=C(C#N)C12CCCC2 do in these assays?
SW480 rereplic: 13.6%; MCF10A rerep: 4.7%; RORgamma inh: inconclusive; IL1B secr inh: -72.1*; Gal4-VP16 FLuc: inconclusive

Results for S=c1[nH]nc(Cc2ccccc2)n1Cc1ccco1 ?
SW480 rereplic: -5.8%; MCF10A rerep: -4.9%; RORgamma inh: 14.1µM*; IL1B secr inh: -10.4; Gal4-VP16 FLuc: 12.6µM*

What do the screens show for `O=C(NCc1cccc(Cl)c1)C1Cc2c(-c3ccccc3Oc3ccccc3)ccnc2O1` (stereo not given)?
IL1B secr inh: -11.7

Screening data deposited in PubChem BioAssay by National Center for Advancing Translational Sciences (NCATS).
